Source: PubChem BioAssay
The source made the active and inactive calls. Unless noted, no rule for the calls is given here.

How the values were obtained:
[1] = resazurin metabolic signal in HepG2 cells – cell-based, resazurin fluorescence, 24 h, PK04 Diversity Set, profiling panel (AID 1172); details: HepG2 viability, higher = more signal; also: test concentration not given here
[2] = budding yeast growth changes without added modifier – OD600, strain BY4716, 24 h, basal condition, primary screen (AID 1173); details: S. cerevisiae BY4716 growth, OD600, 24 h; higher = more signal, called active from +8 up or from −8 down
[3] = viability profiling in MM1S myeloma cells – cell-based, resazurin fluorescence, basal, 24 h, PK04 Diversity Set, profiling panel (AID 1174); details: higher = more signal, called active from +8 up or from −8 down;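 also: MM1S multiple myeloma cell line; test concentration not given here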
[4] = molecular target: Dihydroorotate dehydrogenase (quinone), mitochondrial (Plasmodium falciparum (isolate 3D7)) (UniProt Q08210); experiment: inhibition of P. falciparum DHODH – biochemical, C-terminal His tag, absorbance 600 nm, primary screen (AID 1175); details: PfDHODH enzyme, DCIP absorbance 600 nm; higher = more signal, called active from +8 up or from −8 down;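 also: recombinant parasite enzyme with a five histidine tag at its C terminus; test concentration not given here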
Chain of Dihydroorotate dehydrogenase (quinone), mitochondrial (Plasmodium falciparum (isolate 3D7)) (Q08210 whole entry, looked up): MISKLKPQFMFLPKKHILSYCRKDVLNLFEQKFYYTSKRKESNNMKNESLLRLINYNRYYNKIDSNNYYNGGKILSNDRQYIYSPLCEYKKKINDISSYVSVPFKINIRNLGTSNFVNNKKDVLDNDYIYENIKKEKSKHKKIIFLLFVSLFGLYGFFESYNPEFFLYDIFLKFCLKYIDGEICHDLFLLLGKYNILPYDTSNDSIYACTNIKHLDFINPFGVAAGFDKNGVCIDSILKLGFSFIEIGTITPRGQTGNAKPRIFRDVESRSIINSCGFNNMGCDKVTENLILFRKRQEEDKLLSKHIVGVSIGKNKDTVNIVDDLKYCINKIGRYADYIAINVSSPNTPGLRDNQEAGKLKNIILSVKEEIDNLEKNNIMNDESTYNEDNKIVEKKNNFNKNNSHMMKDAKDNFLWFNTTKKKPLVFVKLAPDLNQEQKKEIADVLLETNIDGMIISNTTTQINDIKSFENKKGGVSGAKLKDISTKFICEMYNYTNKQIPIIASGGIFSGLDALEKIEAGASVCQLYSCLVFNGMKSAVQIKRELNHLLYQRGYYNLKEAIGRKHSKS

[5] = inhibition of PAO1 biofilm formation – strain PAO1, LB-PBS medium, absorbance 600 nm, primary screen (AID 1176); also: test concentration not given here; details: P. aeruginosa PAO1 growth/biofilm, A600, 12 h; higher = more signal
[6] = growth modulation of vineyard yeast isolate – strain RM11-1a, OD600, basal, 24 h, primary screen (AID 1177);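 also: cultures grown under basal conditions with no added stressor; test concentration not given here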; details: S. cerevisiae RM11-1a growth, OD600, 24 h; higher = more signal, called active from +8 up or from −8 down
[7] = growth of efflux-deficient E. coli DRC39 – strain DRC39, OD650, 24 h, E. coli filamentation inducers, primary screen (AID 1178);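 also: growth measured as culture turbidity by optical density at 650 nm; test concentration not given here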; details: E. coli DRC39 acrAB, higher = more signal, called active from +8 up or from −8 down
[8] = growth of efflux-deficient E. coli DRC39 – strain DRC39, OD650, 48 h, E. coli filamentation inducers, primary screen (AID 1179);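 also: screen aims at cell division blockers that make cells filament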; details: E. coli DRC39 delta-acrAB growth, higher = more signal, called active from +8 up or from −8 down
[9] = viability profiling in RPMI8226 myeloma cells – cell-based, resazurin fluorescence, basal, 24 h, PK04 Diversity Set, profiling panel (AID 1180); details: higher = more signal;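 also: RPMI8826 multiple myeloma cell line at 5000 cells per well; test concentration not given here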
[10] = molecular target: E3 ubiquitin-protein ligase XIAP (Homo sapiens) (UniProt P98170); experiment: small molecules binding XIAP protein – biophysical, small-molecule microarray, fluorescence 635 nm, primary screen (AID 1181); details: higher = more signal;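 also: score merges 667 nm emission and signal to noise over triplicate slides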
Chain of E3 ubiquitin-protein ligase XIAP (Homo sapiens) (P98170 whole entry, looked up): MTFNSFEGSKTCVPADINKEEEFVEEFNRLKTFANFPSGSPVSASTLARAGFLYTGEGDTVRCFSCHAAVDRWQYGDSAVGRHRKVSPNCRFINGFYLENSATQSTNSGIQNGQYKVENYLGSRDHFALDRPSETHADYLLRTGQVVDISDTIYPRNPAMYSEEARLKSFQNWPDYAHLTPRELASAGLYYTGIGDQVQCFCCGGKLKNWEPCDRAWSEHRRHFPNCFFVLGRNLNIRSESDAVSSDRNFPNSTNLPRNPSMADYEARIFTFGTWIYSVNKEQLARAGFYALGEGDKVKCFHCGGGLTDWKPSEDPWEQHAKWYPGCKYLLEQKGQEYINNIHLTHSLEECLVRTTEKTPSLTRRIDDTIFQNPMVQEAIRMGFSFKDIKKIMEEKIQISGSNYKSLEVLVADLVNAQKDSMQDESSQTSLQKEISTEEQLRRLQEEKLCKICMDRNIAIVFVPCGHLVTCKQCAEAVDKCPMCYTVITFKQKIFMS

| SMILES | z-score [1] | z-score [2] | z-score [3] | composite z-score [4] | z-score [5] | z-score [6] | z-score [7] | z-score [8] | z-score [9] | composite z-score [10] |
| --- | --- | --- | --- | --- | --- | --- | --- | --- | --- | --- |
| COc1ccc(C(=O)Nc2ccc(CN3C(=O)[C@@]4(O[C@@H](CC(=O)N5CCC[C@H]5CO)[C@H]([Si](C)(C)c5ccc(OC)cc5)[C@H]4C)c4ccccc43)cc2)cc1 | 0.294 | -0.871 (inactive) | -0.675 (inactive) | -6.57 (inactive) | 1.58 (inactive) | 0.515 (inactive) | 1.28 (inactive) | 1.26 (inactive) | -0.677 | 0.0774 |
| Cc1ccc(S[C@]2(C(=O)NC3CC3)CC(=O)N(C3Cc4ccccc4C3)[C@@H]2c2ccc(CO)cc2)cc1 | -0.122 | -0.612 (inactive) | 0.0142 (inactive) | -1.85 (inactive) | 0.472 (inactive) | -1.52 (inactive) | 0.851 (inactive) | 1.26 (inactive) | 0.0919 | -0.162 |
| COc1ccc(C(=O)Nc2ccc(CN3C(=O)[C@@]4(O[C@@H](CCO)[C@H]([Si](C)(C)c5ccc(OC)cc5)[C@H]4C)c4ccccc43)cc2)cc1 | -4.21 | -3.8 (inactive) | -9.13 (active) | -0.851 (inactive) | 2.25 (inactive) | 3.08 (inactive) | 1.53 (inactive) | -0.0036 (inactive) | -5.97 | -0.172 |
| COC(=O)C=C(CC(O)c1cccc(Cl)c1)OC (stereo not given) | -0.0421 | -11.9 (active) | 0.427 (inactive) | -1 (inactive) | -1.07 (inactive) | -1.85 (inactive) | -0.246 (inactive) | 0.861 (inactive) | -0.219 | -0.169 |
| CC(C)C[C@@H]1NC(=O)[C@H]2C[C@@H](C(=O)NCCCCCCN(C)C)[C@@H](c3ccc(O)cc3)N2C1=O | -0.447 | -0.476 (inactive) | -0.671 (inactive) | -0.687 (inactive) | -0.214 (inactive) | -0.217 (inactive) | 0.0306 (inactive) | 0.152 (inactive) | -1.26 | 0.125 |
| [N-]=[N+]=Nc1ccccc1C[C@@]1(C(=O)NCCN2CCOCC2)N=C(c2ccc(OCCCO)cc2)O[C@@H]1c1ccccc1 | -0.139 | -4.41 (inactive) | -0.599 (inactive) | 0.842 (inactive) | -0.347 (inactive) | -0.0653 (inactive) | 0.655 (inactive) | 0.745 (inactive) | -0.125 | 0.0831 |
| C=CCC(OC(C)=O)[C@@H]1[C@@H](N(Cc2cccc3ccccc23)C(=O)c2ccc(-c3ccccc3)cc2)c2cc(OCCCO)ccc2N1C(=O)Cc1ccc(OC)cc1 (stereo not given in full) | 1.07 | -0.912 (inactive) | 1.6 (inactive) | -0.606 (inactive) | -0.513 (inactive) | -1.2 (inactive) | 0.738 (inactive) | 0.718 (inactive) | 1.45 | -0.0076 |
| CCOC(=O)C[C@H]1[C@H](OC(=O)c2cc3ccccc3oc2=O)[C@@H](NC(=O)C2CCCCC2)c2cc(OCCCO)ccc2N1C(=O)c1ccccc1 | -0.687 | -0.797 (inactive) | 0.0797 (inactive) | -2.85 (inactive) | -0.259 (inactive) | -0.403 (inactive) | 1.65 (inactive) | 0.612 (inactive) | 0.285 | -0.214 |
| C=CCNC(=O)[C@@H]1[C@H]2C(=O)O[C@H](c3ccccc3)[C@H](c3ccccc3)N2[C@H](c2ccccc2OCCO)[C@@]12C(=O)N(C(=O)OCCOC)c1ccc(C#CCNC(N)=O)cc12 | -0.359 | 0.808 (inactive) | -0.0716 (inactive) | 0.0199 (inactive) | 1.1 (inactive) | 1.43 (inactive) | 0.404 (inactive) | 0.703 (inactive) | 0.122 | 0.171 |
| COc1cc2c(cc1OC)CN(C(=O)[C@@H]1[C@H]3C(=O)O[C@H](c4ccccc4)[C@H](c4ccccc4)N3[C@H](c3ccc(O)cc3)[C@@]13C(=O)Nc1ccc(C#CC4(O)CCCCCC4)cc13)CC2 | 0.396 | -0.313 (inactive) | 0.323 (inactive) | -0.495 (inactive) | 0.958 (inactive) | 0.525 (inactive) | 0.241 (inactive) | 0.475 (inactive) | 0.777 | -0.0559 |
| CCCN1C(=O)[C@]2(CCS(=O)(=O)c3ccccc3)N=C(c3ccc(OCCCO)cc3)O[C@@H]2c2ccccc21 | -0.264 | -0.443 (inactive) | -0.278 (inactive) | 0.507 (inactive) | 0.0279 (inactive) | 0.492 (inactive) | 1.82 (inactive) | 0.544 (inactive) | -0.967 | -0.0773 |
| COCCCNC(=O)[C@@]1(Cc2ccccc2)N=C(c2ccc(OCCCO)cc2)O[C@H]1c1ccccc1 | 0.625 | -1.05 (inactive) | -0.0938 (inactive) | 0.282 (inactive) | 0.19 (inactive) | -0.82 (inactive) | 0.385 (inactive) | -0.456 (inactive) | 0.297 | -0.0376 |
| O=C1NCC(=O)N2[C@@H]1C[C@@H](C(=O)O)[C@H]2c1cccc(OCCO)c1 | 0.0195 | -0.816 (inactive) | -0.159 (inactive) | 0.97 (inactive) | -0.53 (inactive) | 0.569 (inactive) | -0.151 (inactive) | 0.524 (inactive) | -0.828 | 3.93 |
| COc1cc2c(cc1O)C(C1CC1)N(Cc1cc3c(cc1Br)OCO3)CC2 (stereo not given) | -1.94 | -2.67 (inactive) | -3.63 (inactive) | -1.55 (inactive) | 0.571 (inactive) | 0.698 (inactive) | -1.2 (inactive) | -1.71 (inactive) | -3.52 | 0.0761 |
| O=C1C2C=CC(C(O)c3ccc(F)cc3)N(Nc3ccccc3F)C2C(=O)N1c1ccccc1 (stereo not given) | -0.395 | -1.9 (inactive) | -0.63 (inactive) | 0.306 (inactive) | 0.599 (inactive) | 0.0815 (inactive) | -0.554 (inactive) | -0.184 (inactive) | -0.292 | 0.0029 |
| CCc1oc(CC[C@@H](CO)NC(=O)NCCn2cc(C3(O)CCCCC3)nn2)c(C(=O)OC)c1C(=O)OC | -0.676 | -1.16 (inactive) | -0.658 (inactive) | -0.32 (inactive) | -0.109 (inactive) | -0.298 (inactive) | -0.247 (inactive) | -0.64 (inactive) | -0.626 | -0.0078 |
| COCCOC(=O)N1C(=O)[C@@]2(c3cc(C#CCCO)ccc31)[C@H](C(=O)N1CCN(c3ncccn3)CC1)[C@H]1C(=O)O[C@H](c3ccccc3)[C@H](c3ccccc3)N1[C@@H]2c1ccccc1OCCO | 0.906 | 0.674 (inactive) | 0.399 (inactive) | -0.237 (inactive) | -0.116 (inactive) | 1.36 (inactive) | 0.111 (inactive) | -0.776 (inactive) | 0.485 | -0.0312 |
| CCOC(=O)C[C@H]1[C@H](OC(=O)Cc2ccc3c(c2)OCO3)[C@@H](NC(=O)c2ccc3ccccc3c2)c2cc(OCCCO)ccc2N1C(=O)c1ccccc1 | 0.898 | -0.206 (inactive) | -1.09 (inactive) | -0.777 (inactive) | 0.69 (inactive) | 0.738 (inactive) | -0.241 (inactive) | 0.15 (inactive) | -0.52 | -0.0426 |
| CCCC[C@@H]1C[C@H]1[C@@H](NC(=O)c1ccco1)c1ccc(Cl)cc1 | -0.653 | 1.44 (inactive) | 0.134 (inactive) | -0.284 (inactive) | 0.343 (inactive) | 0.657 (inactive) | -0.181 (inactive) | 0.16 (inactive) | -0.0142 | -0.124 |
| CC(C)C[C@H]1NC(=O)[C@@]23C(=O)N[C@@H](Cc4ccccc4)C2[C@H](C)[C@@]2(C)O[C@H]2C3/C=C/C/C=C\CNC(=O)[C@H](Cc2ccccc2)NC1=O (stereo not given in full) | 0.183 | 0.0247 (inactive) | 0.333 (inactive) | -0.259 (inactive) | 0.0117 (inactive) | 1.66 (inactive) | 0.805 (inactive) | 0.199 (inactive) | 0.628 | 0.0842 |
| CCCC[C@@H]1C[C@H]1[C@@H](NC(=O)c1ccco1)c1ccc(C(=O)OC)cc1 | -0.351 | 0.788 (inactive) | -0.184 (inactive) | -0.271 (inactive) | 0.812 (inactive) | -0.716 (inactive) | -1.03 (inactive) | -0.489 (inactive) | -0.826 | 0.104 |
| CC(C)(C)OC(=O)CC[C@@]1(C(N)=O)N=C(c2ccc(OCCCO)cc2)O[C@@H]1c1ccccc1 | -0.175 | -0.63 (inactive) | -0.121 (inactive) | 0.0187 (inactive) | 0.469 (inactive) | -0.412 (inactive) | -0.352 (inactive) | -1.12 (inactive) | -0.359 | -0.18 |
| COc1ccc(C(O)C2C=CC3C(=O)N(c4ccccc4)C(=O)C3N2Nc2ccc(C(C)C)cc2)cc1OCc1ccccc1 (stereo not given) | -0.217 | -1.78 (inactive) | -0.0284 (inactive) | 0.785 (inactive) | 2.33 (inactive) | 0.165 (inactive) | -1.91 (inactive) | -1.38 (inactive) | -0.291 | -0.0535 |
